Compounds without any hit were thinned out: in the full panel of roughly 83,000, 20% have a hit.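 In brief: 96-well plates, 48 h treatment, single concentration, percent growth endpoint.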 Unmarked numbers belong to inactive results. Activity calls are given as the source filed them. Rule for the calls: active = growth percent below 10; inactive = the rest.
How the values were obtained:
Test in all cases: NCI-60 one-dose screen, 48 h (100 = growth as untreated, 0 = no growth, -100 = all killed)
Conditions in all cases: 10 µM unless noted
T-47D breast = tested on: T-47D breast
BT-549 breast = tested on: BT-549 breast
MDA-MB-435 melanoma = tested on: MDA-MB-435 melanoma
SW-620 colon = tested on: SW-620 colon
MCF7 breast = tested on: MCF7 breast
HCT-116 colon = tested on: HCT-116 colon
HCC-2998 colon = tested on: HCC-2998 colon
KM12 colon = tested on: KM12 colon

Structure (SMILES) | growth (T-47D breast) | growth (BT-549 breast) | growth (MDA-MB-435 melanoma) | growth (SW-620 colon) | growth (MCF7 breast) | growth (HCT-116 colon) | growth (HCC-2998 colon) [%] | growth (KM12 colon)
COc1cc(C)cc2oc3oc(=O)c(C(=O)c4cc5cc(Br)ccc5o4)cc3c(=O)c12 | 107% | 100% | 104% | 101% | 101% | 99.7% | 110 | 107%
C=C(C)[C@@H]1CC[C@]2(C(N)=O)CC[C@]3(C)[C@H](CC[C@@H]4[C@@]5(C)C/C(=C/c6cccnc6)C(=O)C(C)(C)[C@@H]5CC[C@]43C)[C@@H]12 | 1.22% [100 µM] (active) | 14.1% [100 µM] | 0.0948% [100 µM] (active) | 3.53% [100 µM] (active) | 10.8% [100 µM] | 5.4% [100 µM] (active) |  | -3.05% [100 µM] (active)
COc1c(B(O)O)cccc1-c1nc2ccc3[nH]ncc3c2c2c1CCC2 | 48% | 60% | 64% | 54.8% | 74.4% | 47.3% |  | 51.3%
N#C/C(C(=O)c1ccccc1)=C1/C(=O)Nc2ccc(Br)cc21 | 90.5% | 99.2% | 102% | 97% | 95.9% | 99.8% |  | 105%
COc1cc2c(O)n(CCCN3CCOCC3)c3c4cnc5cccc(c(=O)c3c2cc1OC)c54 | 18.6% | 57.9% | 47.2% | 34.9% | 14.5% | 27.9% |  | 46.3%
CN(C)CCCNc1nc(-c2cccc(C(Cl)(Cl)Cl)c2)nc(C(Cl)(Cl)Cl)n1 | 109% | 77.8% | 105% | 98.8% | 93.5% | 92.9% |  | 111%

Reference: PubChem BioAssay (NCI)
